# Screening results from PubChem.
# MK inhibit – blocks S. pneumoniae mevalonate kinase | purified MK, PK/LDH-coupled NADH absorbance 340 nm | AID 555 | inhibition, % at 10 µM | hit rate 0.48% among 65,000;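 active = ranked among the strongest by inhibition in the single 10 µM screen, a fixed top-ranked set picked for dose follow-up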
# A340 absorber – compounds absorbing at 340 nm. compound absorbance at 340 nm, fold over control. AID 708. fold change at 10 µM. 65,000 tested, under 10 active;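 active = at 10 µM dose, initial 340 nm absorbance at least 2 fold that of control wells; inactive = change under 2 fold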;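 also: initial absorbance extrapolated from kinetic A340 decline of NADH oxidation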
# Fluor 339 460 – intrinsic fluorescence of library compounds, ex339/em460 – biochemical, MLSMR library, data from DPM-DC assay, artefact control, profiling panel. compound autofluorescence, ex339/em460 nm, NADH buffer; hits give high values; 1 = no-compound wells, NADH background. fluorescence fold increase at 10 µM. hit rate 5.5% among 65,000;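 active = at 10 µM, mean starting fluorescence two-fold or more over control wells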;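 also: signal is the first read of a kinetic run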
# DPM-DC inhibit – S. pneumoniae DPM-DC inhibition. calls only at 10 µM. hit rate 0.49% among 65,000. AID 556. purified DPM-DC, PK/LDH coupled NADH fluorescence;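 active = the 320 compounds with the highest percent inhibition in the single-dose primary screen, excluding strongly autofluorescent ones, cut at about 32% in these data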;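 also: kinetic rate of NADH fluorescence loss reporting ADP formed by the decarboxylase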
# NADH coupling – blocks coupling enzymes of NAD/NADH assays; coupled PK/LDH NADH assays, four targets; IC50, µM (top dose mostly 10 µM); hit rate 0.02% among 65,000;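 active = single-dose screening hits from any of four coupled enzyme assays that gave an IC50 when retested across doses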;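 also: the DPM-DC format reads NADH fluorescence rather than 340 nm absorbance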
# PMK inhibit – inhibitors of Streptococcus pneumoniae phosphomevalonate kinase | purified PMK, PK/LDH-coupled NADH absorbance 340 nm | inhibition, % at 10 µM | hit rate 0.49% among 65,000;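 active = top-ranked compounds by inhibition in the single 10 µM screen, taking a fixed number of the strongest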
# Numbers stand for hits; i = inactive; nt = not tested or not shown; + = active, no number. The list is not random: actives were taken first. Their share in the collection is about 6.5%.
SMILES,MK inhibit,A340 absorber,Fluor 339 460,DPM-DC inhibit,NADH coupling,PMK inhibit
Cc1ccccc1CS(=O)(=O)Cc1ccc(C(=O)N2CCC3(CC2)OCCO3)o1,i,i,i,i,i,i
COc1cc(OC)c(OC)cc1CNC(C)C(O)c1ccccc1 (configuration not stated),i,i,i,i,i,i
CCCCn1c(C)c(C(=O)OCC)c2c(CN3CCOCC3)c(O)ccc21,i,i,i,i,i,i
Cc1cccc(N2CCc3c2nc2ccccc2c3N)c1,i,i,3.8,nt,i,i
Cc1ccc2cc3cc(C(=O)N4CCC5(CC4)OCCO5)oc3nc2c1,i,i,3.52,i,i,i
COc1ccc(CN2CCN(c3ccccc3)CC2)c(C)c1C,50.0,i,i,i,i,i
CCOC(=O)c1c(C)n(Cc2ccccc2)c2ccc(OCC(O)CN3C(=O)CNC3=O)cc12 (configuration not stated),i,i,i,i,i,i
COCCNC(=O)c1c(NC(=O)c2ccco2)n(Cc2ccccc2)c2nc3ccccc3nc12,i,i,3.76,nt,i,i
Cc1c2cnn(CC(=O)N3CCC4(CC3)OCCO4)c(=O)c2c(C)n1Cc1ccc(F)cc1,i,i,i,i,i,29.0
CCOC(=O)c1c(C)n(Cc2ccco2)c2ccc(O)cc12,i,i,i,i,i,i
CC12CN3CC(C)(CN(C1)C3c1cccs1)C2O (configuration not stated),i,i,i,i,i,i
C=CCOC(=O)COc1cc(C)cc2oc(=O)c3c(c12)CCC3,i,i,2.42,nt,i,i
O=P1(NC2CCCC2)COc2ccccc2OC1,i,i,i,+,i,i
Cc1sc2ncn(CC(=O)NCC(=O)N3CCC4(CC3)OCCO4)c(=O)c2c1C,i,i,i,i,i,i
Fc1ccccc1N1CCN(Cc2ccc3c(c2)OCO3)CC1,i,i,i,i,i,i
CC(=NCCN1CCOCC1)c1c(O)n(C2CCCCC2)c(=O)[nH]c1=O,i,i,i,i,i,i
O=C(Cn1ncc2c3ccccc3n(Cc3ccccc3)c2c1=O)N1CCC2(CC1)OCCO2,i,i,i,i,i,i
CCCCSP1(=S)NCCCO1 (configuration not stated),i,i,i,i,i,i
CCOC(=O)c1[nH]c(C)c(C(=O)N2CCC3(CC2)OCCO3)c1C,i,i,i,i,i,i
CN(C)CCN=Cc1c(O)n(-c2cccc(C(F)(F)F)c2)c(=O)[nH]c1=O,i,i,i,i,i,i
CCCC(=O)c1c(O)[nH]c(=O)[nH]c1=O,i,i,i,i,i,i
Cc1cc(OCc2nn[nH]n2)c2c3c(c(=O)oc2c1)CCCC3,i,i,3.81,nt,i,i
CCOCC(=O)NC1CCSC1=O (configuration not stated),i,i,i,i,i,25.0
Cc1ccnc(-n2c(C)nc3ccccc3c2=O)c1,i,i,i,i,i,i
CCC(C)NC(=O)c1c(N)n(CC2CCCO2)c2nc3ccccc3nc12 (configuration not stated),i,i,2.47,nt,i,i
SMILES,MK inhibit,A340 absorber,Fluor 339 460,DPM-DC inhibit,NADH coupling,PMK inhibit
CCOc1cc(-c2nc3c(C)cccn3c2NCC2CCCO2)ccc1O (configuration not stated),i,i,3.91,nt,i,i
CCC(=NCC1CCCO1)c1c(O)n(-c2ccccc2)c(=O)[nH]c1=O (configuration not stated),i,i,i,i,i,i
COc1ccc(CCNC(=O)c2c(N)n(CCN3CCOCC3)c3nc4ccccc4nc23)cc1,i,i,3.36,nt,i,i
Nc1c(C(=O)NCCN2CCOCC2)c2nc3ccccc3nc2n1Cc1ccco1,i,i,3.89,nt,i,i
CCC(=NCCCN1CCOCC1)c1c(O)n(Cc2ccccc2)c(=O)[nH]c1=O,i,i,i,i,i,i
COCCCn1c(N)c(C(=O)OC(C)COC)c2nc3ccccc3nc21 (configuration not stated),i,i,3.9,nt,i,i
CC#CP(=O)(OCC)C(O)(c1ccccc1)C(F)(F)F (configuration not stated),i,i,i,i,i,i
COC(=O)c1c(C)n(Cc2ccc3c(c2)OCO3)c2ccc(O)cc12,i,i,i,i,i,i
CCOC(=O)c1c(N)n(CCN2CCCCC2)c2nc3ccccc3nc12,i,i,4.92,nt,i,i
Cc1cc(N2CCOCC2)nc2ccc(NC(=O)CCC(=O)N3CCC4(CC3)OCCO4)cc12,i,i,4.76,nt,i,i
COc1cc(OC)c(OC)cc1CNCCc1ccc(OC)c(OC)c1,42.0,i,i,i,i,i
CCCCn1c(N)c(C(=O)NCCN2CCOCC2)c2nc3ccccc3nc21,i,i,2.08,nt,i,i
CCCCOCCCn1c(N)c(C(=O)OC(C)COC)c2nc3ccccc3nc21 (configuration not stated),i,i,2.35,nt,i,i
CCCCOC(=O)COc1cc(C)cc2oc(=O)c3c(c12)CCC3,i,i,i,i,i,i
Cn1c2ccccc2c2c(C(=O)N3CCC4(CC3)OCCO4)cn(C3CCCC3)c(=O)c21,i,i,2.09,nt,i,i
CCN1CCN(Cc2nnnn2C(C)(C)C)CC1,i,i,i,i,i,i
Cn1cc(CCC(=O)N2CCC3(CC2)OCCO3)c2ccccc21,i,i,i,i,i,i
CCN(CC)CCN=Cc1c(O)n(CCc2ccccc2)c(=O)[nH]c1=O,i,i,i,i,i,i
O=C(Cn1ncc2c3ccccc3n(Cc3ccccc3F)c2c1=O)N1CCC2(CC1)OCCO2,i,i,i,i,i,i
Cc1cccn2c(NCC3CCCO3)c(C(C)C)nc12 (configuration not stated),i,i,3.63,nt,i,i
COP(=S)(OC)SCN1C(=O)c2ccccc2C1=O,i,i,i,i,i,i
Cc1cc2c(C(F)(F)F)cc(=O)oc2c2c1NCCC2,i,i,i,i,i,26.0
COCCn1cc(C(=O)N2CCC3(CC2)OCCO3)c2c3ccccc3n(C)c2c1=O,i,i,4.31,nt,i,i
CN=C(SCc1cc2c(cc1Cl)OCO2)c1c(O)n(C)c(=O)n(C)c1=O,i,i,i,i,i,i
CCCCCCn1c(=O)c(C(=O)Nc2c(C)n(C)n(-c3ccccc3)c2=O)c(O)c2ccccc21,i,i,i,i,i,i
CC1=CC(=O)NP(=O)(Oc2ccc3ccccc3c2)N1 (configuration not stated),i,i,i,i,i,i
CCC(C)NC(=O)c1c(N)n(Cc2ccc3c(c2)OCO3)c2nc3ccccc3nc12 (configuration not stated),i,i,3.95,nt,i,i
CC(C)(C)OC(=O)c1c(N)n(Cc2ccco2)c2nc3ccccc3nc12,i,i,2.5,nt,i,i
COc1cc(CN2CCN(C(=O)COc3ccccc3)CC2)cc(OC)c1OC,47.0,i,i,i,i,i
Fc1ccccc1N1CCN(Cc2c(F)cccc2F)CC1,49.0,i,i,i,i,i
